# Source: paper PMC8668186, “Molecular architecture of the human tRNA ligase complex” (eLife, 2021)
# Columns and labels:
# [1] = target: DDX1 (UniProt Q92499); assay: cross-linking mass spectrometry; conditions: DSS, purified complex
# [2] = target: RTCB (UniProt Q9Y3I0); assay: cross-linking mass spectrometry; conditions: DSS, purified complex
# RTCB, sequence (Q9Y3I0 whole entry): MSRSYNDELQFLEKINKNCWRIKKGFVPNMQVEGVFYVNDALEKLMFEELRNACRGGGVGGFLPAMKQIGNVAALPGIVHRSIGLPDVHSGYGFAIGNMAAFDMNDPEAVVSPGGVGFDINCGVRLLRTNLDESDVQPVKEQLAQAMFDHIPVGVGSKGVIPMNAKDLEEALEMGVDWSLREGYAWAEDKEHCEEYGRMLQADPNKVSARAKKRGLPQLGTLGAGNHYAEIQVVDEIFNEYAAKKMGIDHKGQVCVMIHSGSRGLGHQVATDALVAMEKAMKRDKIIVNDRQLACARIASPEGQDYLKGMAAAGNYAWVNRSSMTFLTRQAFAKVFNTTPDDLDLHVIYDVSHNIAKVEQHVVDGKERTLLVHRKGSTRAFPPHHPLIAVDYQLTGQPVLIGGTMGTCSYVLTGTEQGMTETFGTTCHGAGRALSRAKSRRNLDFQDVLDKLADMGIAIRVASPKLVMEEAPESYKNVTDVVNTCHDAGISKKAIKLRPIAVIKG
# FAM98B, sequence (Q52LJ0 whole entry): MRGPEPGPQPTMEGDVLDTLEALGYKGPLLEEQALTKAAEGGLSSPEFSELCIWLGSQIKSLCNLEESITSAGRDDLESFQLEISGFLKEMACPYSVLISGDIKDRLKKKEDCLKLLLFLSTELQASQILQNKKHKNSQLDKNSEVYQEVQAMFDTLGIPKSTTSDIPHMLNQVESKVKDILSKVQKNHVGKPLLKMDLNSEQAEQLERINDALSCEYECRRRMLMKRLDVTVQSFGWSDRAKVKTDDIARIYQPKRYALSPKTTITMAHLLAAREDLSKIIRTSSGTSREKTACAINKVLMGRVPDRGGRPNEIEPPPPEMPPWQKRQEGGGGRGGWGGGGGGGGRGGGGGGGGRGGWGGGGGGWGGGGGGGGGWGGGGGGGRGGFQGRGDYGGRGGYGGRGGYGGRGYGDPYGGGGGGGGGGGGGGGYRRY
# DDX1, sequence (Q92499 whole entry): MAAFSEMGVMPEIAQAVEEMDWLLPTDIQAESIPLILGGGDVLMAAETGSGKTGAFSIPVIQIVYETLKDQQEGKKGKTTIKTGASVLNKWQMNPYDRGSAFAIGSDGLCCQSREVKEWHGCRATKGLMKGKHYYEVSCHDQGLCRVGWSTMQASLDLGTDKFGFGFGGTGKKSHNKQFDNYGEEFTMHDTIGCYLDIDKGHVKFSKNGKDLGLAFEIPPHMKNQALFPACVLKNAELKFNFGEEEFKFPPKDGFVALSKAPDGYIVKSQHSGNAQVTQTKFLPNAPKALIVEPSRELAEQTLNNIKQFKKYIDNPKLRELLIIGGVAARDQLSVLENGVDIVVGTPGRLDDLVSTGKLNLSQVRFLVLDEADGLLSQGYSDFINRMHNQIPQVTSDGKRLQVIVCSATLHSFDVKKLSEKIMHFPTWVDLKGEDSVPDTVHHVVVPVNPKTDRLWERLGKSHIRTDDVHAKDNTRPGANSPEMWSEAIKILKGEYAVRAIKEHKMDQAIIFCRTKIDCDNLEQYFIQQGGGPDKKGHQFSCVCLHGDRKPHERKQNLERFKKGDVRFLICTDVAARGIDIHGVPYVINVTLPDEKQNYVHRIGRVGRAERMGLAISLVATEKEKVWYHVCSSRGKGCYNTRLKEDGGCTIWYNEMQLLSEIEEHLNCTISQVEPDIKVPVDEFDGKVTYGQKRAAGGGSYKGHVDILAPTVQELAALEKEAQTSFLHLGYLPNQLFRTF
substance,measurement,setting,value
"FAM98B, Q52LJ0",cross-linked residues,[1],K245 - K693
same,cross-linked residues,[2],K280 - K245
